Source: PubChem BioAssay
This is a sample that favours compounds with a hit; in the whole collection about 1.5% have one here.
Polio RdRp inh: poliovirus RNA polymerase inhibition | P03300 | poliovirus polymerase elongation, fluorescence polarization; stronger effect = lower value | actives 0.66% (n = 150,000) | % elongation, % (compound at 16.7 µg/mL); in the data active = % elongation below about 90%
MenB inh: Mtb MenB enzyme inhibition | P9WNP5 | MenB enzyme assay, absorbance read-out | inhibition, % (no concentration beside the values) | actives 0.43% (n = 100,000) | AID 540299; in the data active = inhibition above about 21%, passing the limit was not always enough
MbtI inh: MbtI salicylate synthase inhibition; inhibition, % (concentration not given with the values); purified MbtI enzyme, fluorescence intensity read-out; actives 0.89% (n = 100,000); in the data active = inhibition mostly above about 56%, no sharp cut-off; inactive = mostly below about 77%
Target sequence (P9WFX0 whole entry, looked up): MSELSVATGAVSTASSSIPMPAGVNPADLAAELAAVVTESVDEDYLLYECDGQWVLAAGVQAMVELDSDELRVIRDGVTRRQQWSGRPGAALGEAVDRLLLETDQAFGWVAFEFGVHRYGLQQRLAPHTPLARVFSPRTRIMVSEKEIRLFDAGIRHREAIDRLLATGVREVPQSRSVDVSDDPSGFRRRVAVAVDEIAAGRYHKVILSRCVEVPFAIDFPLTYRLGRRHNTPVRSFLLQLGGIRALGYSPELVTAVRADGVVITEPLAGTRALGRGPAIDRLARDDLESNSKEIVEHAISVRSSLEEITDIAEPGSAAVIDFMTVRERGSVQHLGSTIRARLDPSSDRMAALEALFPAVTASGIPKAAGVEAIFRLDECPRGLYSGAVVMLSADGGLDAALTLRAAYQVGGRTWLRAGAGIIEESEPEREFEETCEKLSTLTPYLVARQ
Large screens that a line does not name were inactive; ! = not active in a repeat.

CC1CC(C)CN(CCN)C1 (stereo unspecified)	MenB inh 52
c1ccc2nc3c(nc2c1)oc1ccccc13	none
CNC(=S)Nc1ccc(N2CCOCC2)cc1	none
CNC(=O)NC(=O)C(C)Sc1nc2ccccc2n1C1CCCCC1 (stereo unspecified)	none
NNc1ccc2nnc(C(F)(F)F)n2n1	none
CCNc1ccc(S(=O)(=O)C(F)(F)F)cc1NC(=O)CC#N	none
NCCCOC1CCCCC1	none
O=C(/C=C/c1cccs1)N1CCCN(C(=O)/C=C/c2cccs2)CC1	none
Cc1cc2c(=O)n(Cc3ccco3)c(SCC(=O)c3cccs3)nc2s1	none
NC(=S)N(c1ccccc1)c1ccccc1	MenB inh 32.3
O=C(OCc1cc(=O)oc2cc(O)ccc12)c1nc(Cl)ccc1Cl	Polio RdRp inh 88.0
S=c1nc2c(n[nH]1)c1ccccc1n2Cc1ccccc1	Polio RdRp inh 73.0 (no result: MbtI inh)
O=C(CSc1nc2c([nH]c3ccccc32)c(=O)n1-c1ccccc1)Nc1ccccc1	none
Cn1nc(-c2nc3c4c5c(sc4[nH]c(=O)n3n2)CCC5)c2ccccc2c1=O	none
O=C1C=CC(=O)C(C2=C3C(=O)N(Cc4ccccc4)CC(=O)N3CCC2)=C1	MbtI inh 100.2
O=C(CN(Cc1ccccc1)C(=O)Cn1nnc(-c2ccc(F)cc2)n1)NC1CCCC1	none
O=C(N=C=S)c1ccc2ccccc2c1	Polio RdRp inh 75.0
CNC(=O)CSc1c(-c2cccs2)[nH]c2ccccc12	none (no result: MbtI inh)
O=C(CC1OC(=O)c2ccccc21)c1ccc(Cl)s1 (stereo unspecified)	Polio RdRp inh 85.0
CCOC(=O)c1c(NC(=O)c2cc(-c3ccc(Cl)cc3)on2)sc(C)c1C	none (no result: MenB inh, MbtI inh)
CCOc1ccc2cc3c(N)c(C(=O)N(CC)CC)sc3nc2c1	none
Cn1c(COc2ccccc2)n[nH]c1=S	MbtI inh 65!
Cc1cc(C)c2c(n1)nn1c(C)c(CCC(=O)O)c(C)nc21	none
COc1ccc(Cl)cc1-c1nc(SCC(=O)N(CC(C)C)C2CCS(=O)(=O)C2)n[nH]1 (stereo unspecified)	none
CN(Cc1ccco1)C(=O)c1ccc2c(c1)CC(c1ccccc1)OC2=O (stereo unspecified)	none
O=C(COC(=O)c1ccccc1SCC(=O)N1CCCC1)Nc1ccc2c(c1)OCO2	none
NCc1ccc(C(=O)O)o1	none
O=C1Cc2ccccc2C(=O)N1Cc1ccco1	Polio RdRp inh 76.0 (no result: MenB inh)
O=S(=O)(Nc1ccccc1-c1ccccc1)c1cccs1	MenB inh 52
O=C(O)CCSc1n[nH]c(=S)s1	none
CCSc1cc(C(F)(F)F)nc2cc(C(C)(C)C)nn12	MbtI inh 86.5
N#CS/C=C/C(=O)c1ccccc1	MbtI inh 100.0
Cn1nc(C(=O)NCCSc2n[nH]c(=O)[nH]c2=O)c2ccccc2c1=O	none
O=C(O)CON=C1C2CC3CC(C2)CC1C3	Polio RdRp inh 78
O=C(/C=C/c1ccccc1)N1CCCCC1c1cccnc1 (stereo unspecified)	none (no result: MbtI inh)
Cc1ccc(S(=O)(=O)N=C2C=CC(=NS(=O)(=O)N(C)C)C=C2)cc1	none
CCCCC1CCC(CCCC(C)CCC(=O)O)CC1 (stereo unspecified)	Polio RdRp inh 89.0 (no result: MenB inh, MbtI inh)
CC1(C)N=C(c2ccccc2)C(=O)N1CC(=O)Nc1ccccc1	none
CC1=CC(=NC(=O)c2ccco2)C(C)=CC1=O	MbtI inh 100.1
O=c1nc2ccccn2c2c1c(=O)[nH]c1ccccc12	MenB inh 62.0
CCOC(=O)c1cc(Cl)c(O)c(Cl)c1	none
COc1ccccc1CN(C)CCN	MenB inh 74.6
CC(C#N)Sc1nnc(-c2ccco2)n1C1CCCCC1 (stereo unspecified)	none
Nc1c(-c2ccccc2)nc2ccccn12	none
CCN(CC)S(=O)(=O)c1cc(C)ccc1OC	none
COc1ccc(/C=C2/SC(=S)N(CCC(=O)O)C2=O)cc1	none (no result: MbtI inh)
CC(=O)Nc1ccc(OCC(O)Cn2ccnc2)cc1 (stereo unspecified)	MenB inh 30.6
CC(=Nc1ccc(S(=O)(=O)N2CCCC2)cc1)c1ccccc1	none (no result: MenB inh)
CCn1c(=O)[nH]c(=O)c2c(C(F)(F)F)cc(-c3ccc(C)cc3)nc21	none
C(=N\N1CCOCC1)/c1cccc(/C=N/N2CCOCC2)c1	none
O=C(NCc1ccc(Cl)cc1)c1cc2ccccc2nc1Cl	none (no result: MenB inh)
Nn1c(SCc2ccccc2)n[nH]c1=S	MbtI inh 69.7
Clc1ccccc1C1=NC2=S(O1)OC(c1ccccc1Cl)=N2	MbtI inh 80.5
CC(C)Cn1c(N)c(C(=O)c2ccc(S(=O)(=O)N3CCCCC3)cc2)c(=O)[nH]c1=O	none
O=C(CSc1ccc(Cl)cc1)NCCN1CCOCC1	none
CCC(C)NC(=O)C1CCN(S(C)(=O)=O)CC1 (stereo unspecified)	none (no result: Polio RdRp inh, MenB inh)
CCOC(=O)CCn1cc(/C=C(\C#N)C(N)=S)c(-c2ccccc2)n1	Polio RdRp inh 89.0
CCOC(=O)C1CCN(Cn2nc(Nc3ccc(CC)cc3)sc2=S)CC1	none
COc1cc(N)ccc1-n1c(C)ccc1C	none
CCN1C(=O)/C(=C2/C=Cc3ccccc3N2CC)N(C)C1=S	none (no result: MbtI inh)
COC(=O)c1c(NC(C)=O)sc2c1CCC2	none (no result: MbtI inh)
COc1cc(C2=Nc3c(c(C)nn3-c3ccccc3)P(=O)(N3CCOCC3)O2)cc(OC)c1OC (stereo unspecified)	none
O=C1C(O)=C(Cc2ccccc2)CN1Cc1ccccc1	none (no result: MbtI inh)
CCOC(=O)C(C#N)C(=O)c1ccc(N)cc1 (stereo unspecified)	Polio RdRp inh 80.0 (no result: MbtI inh)
CC(=Nc1ccccc1)C1=C(O)CCCC1=O	none
CCN(CC)CCCNC(=O)CCC(=O)NNc1nc2ccccc2c2nc(C)nn12	none (no result: MenB inh, MbtI inh)
CCn1nnc2c(Nc3ccc4c(c3)OCO4)ncnc21	none
O=S(=O)(c1cccc(-c2nn3c(-c4ccncc4)nnc3s2)c1)N1CCCCC1	Polio RdRp inh 85.0
Cc1ccc(CNC(=O)c2cc3sccc3n2C)cc1	none
O=C1NC(=O)N(CCc2ccc(F)cc2)C(=O)/C1=C\c1ccc(O)c(O)c1	MbtI inh 51.0
Cc1ccc(C)n1-c1ccccc1C(=O)O	none (no result: Polio RdRp inh, MenB inh)
CC1CCc2c(sc(NC(=O)CN3CCN(S(=O)(=O)c4cccs4)CC3)c2C(=O)OC(C)C)C1 (stereo unspecified)	none
CC(NC(=O)CN1C2CCC1CC(=O)NC2)c1ccccc1 (stereo unspecified)	MenB inh 28.6
Cc1ccc(C)c(S(=O)(=O)Nc2cc(Cl)c3oc(=O)sc3c2)c1	MbtI inh 62.0
CC(=O)Nc1cccc(C(=O)OC(C)C(=O)N(C)c2ccccc2)c1 (stereo unspecified)	none
O=C(CSc1ccccc1)Nc1cccc(O)c1	none
O=C(Cc1nc2ccccc2s1)c1ccc(O)cc1O	none
O=C1CN(C(=O)CSc2nnc(Nc3ccccc3F)s2)c2ccccc2N1	none
CC(C)Cc1cc(C(=O)Nc2sc3c(c2C#N)CCC3)no1	none
COc1cccc(C2=NS(=O)(=O)N(C)C(C(=O)N(C)C3CCCCC3)=C2)c1	none
C/C(=N\NC(=O)C(F)(F)F)c1ccccc1O	MenB inh 34.1
O=C(O)C(Cc1ccco1)P(=O)(O)CN1CCOCC1 (stereo unspecified)	none (no result: MbtI inh)
O=C(/C=C/c1ccco1)/C=C/c1ccco1	Polio RdRp inh 80.0
